For 36 compounds, growth results are on record in PubChem BioAssay (NCI).

Where “and” joins values, the source holds several entries; their conditions need not be identical. Equal values may be shown once. About 83,000 compounds went through this panel and 20% of them were active in at least one assay; those are over-represented in the sample as a whole.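 Assay: single dose, 48 h. Readout: percent growth (0 = no net growth; negative = cell death). Active: <10.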 Calls of active or inactive are those of the source.

In one assay the test system is NCI/ADR-RES ovarian. Nature of the assay: NCI-60 one-dose screen, 48 h (100 = growth as untreated, 0 = no growth, -100 = all killed). To be noted: 10 µM. As to the method: Growth inhibition of the NCI/ADR-RES human […] tumor cell line is measured as a screen for anti-cancer activity. Cells are grown in 96 well plates and exposed to the test compound for 48 hours. Compounds are tested at a single concentration, which is 10^-5 M for most compounds. The reported endpoint is percent growth (GI% or GIPRCNT), where numbers from 0 - 100% represent growth inhibition, and numbers from -100% - 0 represent cell death. For example, a value of 40 represents 60% growth inhibition. A value of 0 means no net growth occurred over the course of the experiment. A value of -40 indicates 40% of cells at the beginning of the experiment died by the end of the experiment. A value of -100 means all cells are dead at the end of the experiment.
NCI-60 Human Tumor Cell Lines Screen was performed using the standard one-dose NCI protocol, which is described in more detail at https://dtp.cancer.gov/discovery_development/nci-60/default.htm.
Compounds with GIPRCNT values below 10 were considered active. Activity score was based on GIPRCNT using the following formula: […]
Score is 0 for GIPRCNT values of 100 or above, 50 for GIPRCNT values of 0, and 100 for GIPRCNT values of -100.
Regarding `COc1ccc(C(=O)/C=C/c2ccc(OCc3ccc(Cl)cc3)cc2)cc1OC`, the growth is 91.5% (inactive).
Same read-out and setting: under `CCN(Cc1ccccc1)c1ccc(/C=C2\COc3ccccc3C2=O)cc1` stands 101% (inactive); under `COc1ccc(C(=O)/C=C/c2ccc(OCc3cccc(C(F)(F)F)c3)c(OC)c2)cc1OC`, 71.4% (inactive); under `CC(=O)/C=C/c1ccc(N(C)Cc2ccc(C(C)(C)C)cc2)cc1`, 86.1% (inactive).

The same assay, now with this note: 10 µM unless noted.
On to `Nc1nc(N)c2c(n1)NC(c1ccc(Cl)cc1)CC(c1cccc(Nc3ccncc3)c1)=N2` (stereo not given), for which the growth is 100% (inactive).
The same measure, in the same setting: under `COc1ccc(C/C(C)=C(/c2ccc(OCCN3CCCC3)cc2)c2ccc(OC(=O)NCc3ccccc3)cc2)cc1` stands 97.1% (inactive); under `CCN(c1cc(-c2ccc(CN3CCC(/C=C/S(=O)(=O)c4ccccc4)CC3)cc2)cc(C(=O)NCc2c(C)cc(C)[nH]c2=O)c1C)C1CCOCC1`, 73.7% (inactive); under `O=C(Nc1ccc2ncsc2c1)c1csc(Nc2ccc3[nH]ncc3c2)n1`, 56.9% (inactive).
Same read-out and setting: under `COc1cccc(NC(=O)c2sc3nc(C)c(C(O)c4ccccc4)cc3c2N)c1` (stereo not given) stands 7.31% (active); under `CCN(CC)CC(=O)Nc1ccc2ncnc(Nc3ccc(Oc4cccc(F)c4)c(Cl)c3)c2c1`, 69.6% (inactive).
The same measure, in the same setting: then `COc1cc(CO)cc2cc3ccccc3nc12`, with 111% (inactive).
Regarding `COc1ccc(C(=O)c2ccc(OC)c(OC)c2OC)cc1`, the growth is 18.5% (inactive) and -13.9% (active).
On the same count and under the same terms, then `COc1ccc(-c2cc(=O)c3c(O)cc(O)cc3o2)cc1`, with 99.6% (inactive) and 99.1% (inactive).
Still for that read-out and setting: under `COc1ccc(/C=N/NC(=O)CN2CCN(c3cc4c(cc3F)c(=O)c(C(=O)O)cn4C3CC3)CC2)cc1O` stands 106% (inactive).
On to `Nc1nc(CSc2n[nH]c(N)n2)nc(Nc2ccccc2)n1`, for which the growth is 105% (inactive).
Same read-out and setting: then `COc1ccc2c(c1)c(C(=O)c1nc(-c3cn(C)c4ccccc34)no1)cn2C`, with 94.3% (inactive).
On to `COc1c(O)c(O)cc2c3c(oc12)CC(c1ccc2c(c1)OCO2)CC3=O` (stereo not given), for which the growth is 67% (inactive).
As for `COc1cc(/C=C2\CCC/C(=C\c3cc(CN4CCCC4)c(O)c(OC)c3)C2=O)cc(CN2CCCC2)c1O`, the growth is 59.8% (inactive).
The same measure, in the same setting: under `Cc1[nH]c(C(=O)Nc2nc3ccc(NC(=O)CCN)cc3s2)c(Cl)c1Cl` stands 58.4% (inactive).
As for `CCN1C(=O)/C(=c2\sc3n(c2=O)C2C(NN=3)N(CC)C(=O)N2CC)c2ccccc21` (stereo not given), the growth is 5.59% (active).
Take `NC(=O)c1c(NC(=O)/C=C/c2cccs2)sc2c1CCC(=O)C2`: the growth is 52.4% (inactive).
On to `COc1cc(F)c(/C=C/c2cc(/C=C/c3cc(OC)c(OC)cc3F)n(-c3cc(F)cc(F)c3)n2)cc1OC`, for which the growth was 12% (inactive).
For `CCCCn1c(C(=O)c2c[nH]c3ccccc23)n[nH]c1=S`, the growth was 107% (inactive).
For the compound `CN1CCN(c2ccc(/C=C/C(=O)c3ccc(O)cc3)cc2)CC1`, the growth is 99.9% (inactive).
The same measure, in the same setting: under `Fc1ccc(NC(c2ccc(F)cc2)C2CCN(CCCCc3ccccc3)CC2)cc1` (stereo not given) stands 49.5% (inactive).
With `CNC(=O)c1cc(Oc2ccc3nc(NC(=O)Nc4ccc(C(F)(F)F)cc4)sc3c2)ccn1`, the growth was 58.4% (inactive).
The same measure, in the same setting: under `COc1cc(N=Nc2ccc(O)c3ncccc23)c2ncccc2c1` stands -1.77% (active).
On the same count and under the same terms, under `COc1ccc(/C(C)=C(\c2ccc(OCCN3CCOCC3)cc2)c2ccc(OC(=O)C3CCCCC3)cc2)cc1` stands 102% (inactive).
Same read-out and setting: then `O=C(c1cccc(Br)c1)N1CCN(c2ccnc3cc(Cl)ccc23)CC1`, with 88.1% (inactive); and `CC[C@@H]1NC(=O)[C@H]([C@H](O)[C@H](C)C/C=C/c2ccc(CN3C(=O)C(C)=C(C)C3=O)cc2)N(C)C(=O)[C@H](C(C)C)N(C)C(=O)[C@H](CC(C)C)N(C)C(=O)[C@H](CC(C)C)N(C)C(=O)[C@@H](C)NC(=O)[C@H](C)NC(=O)[C@H](CC(C)C)N(C)C(=O)[C@H](C(C)C)NC(=O)[C@H](CC(C)C)N(C)C(=O)CN(C)C1=O`, with 76.5% (inactive); and `COc1ccc(/C=C(\C#N)c2cc3ccccc3[nH]2)cc1`, with -6.87% (active).
Turning to `Nc1ccc(/C=N/Nc2ccnc3c(N)cccc23)c2cccnc12`, the growth was 9.25% (active).
Same read-out and setting: under `Cc1ccc(-c2nc(SCC(=O)c3ccc(C#N)cc3)[nH]c(=O)c2C#N)cc1` stands 101% (inactive); under `CC1(C)C(N)=Nc2cc(OCCCN3Cc4ccc(OCCc5cn(CC(=O)N6CCC(CCN7CCCC7)CC6)nn5)cc4C3)c(OCC3CC3)cc21`, 103% (inactive); under `COC1/C=C/OC2(C)Oc3c(C)c(O)c4c(O)c(c(C=NOC(c5ccccc5)c5ccccc5)c(O)c4c3C2=O)NC(=O)/C(C)=C/C=C/C(C)C(O)C(C)C(O)C(C)C(OC(C)=O)C1C` (stereo not given), 28.9% (inactive).
For `O=S(=O)(O)c1ccc(N=Nc2ccc(N=Nc3cccc4ccccc34)c(S(=O)(=O)O)c2)cc1`, the growth was 103% (inactive).

Still in this assay, the particulars now being: 100 µM.
In the case of `COc1ccc(C(=O)/C=C/c2ccc(OCc3ccc(Cl)cc3)cc2)cc1OC`, the growth is 0.0169% (active).
Still for that read-out and setting: then `CCN(Cc1ccccc1)c1ccc(/C=C2\COc3ccccc3C2=O)cc1`, with 23.4% (inactive); and `COc1ccc(C(=O)/C=C/c2ccc(OCc3cccc(C(F)(F)F)c3)c(OC)c2)cc1OC`, with -6.47% (active); and `CC(=O)/C=C/c1ccc(N(C)Cc2ccc(C(C)(C)C)cc2)cc1`, with -60.1% (active).
